This is a sample that favours compounds with a hit; in the whole collection about 2.6% have one here.
Cruzain noTriton = inhibitors of Trypanosoma cruzi cruzain without detergent | P25779 | purified cruzain, Z-FR-AMC fluorescence, no detergent | Potency, µM, inactives show max response, negative = inhibition, hits mostly inhibitors | 200,000 tested, 2.3% active;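 also: plate controls were enzyme without inhibitor for no effect and buffer without enzyme for full effect; nearly all actives have a fitted effect of over 40% in size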
Target sequence (P25779 123-467 limits assumed): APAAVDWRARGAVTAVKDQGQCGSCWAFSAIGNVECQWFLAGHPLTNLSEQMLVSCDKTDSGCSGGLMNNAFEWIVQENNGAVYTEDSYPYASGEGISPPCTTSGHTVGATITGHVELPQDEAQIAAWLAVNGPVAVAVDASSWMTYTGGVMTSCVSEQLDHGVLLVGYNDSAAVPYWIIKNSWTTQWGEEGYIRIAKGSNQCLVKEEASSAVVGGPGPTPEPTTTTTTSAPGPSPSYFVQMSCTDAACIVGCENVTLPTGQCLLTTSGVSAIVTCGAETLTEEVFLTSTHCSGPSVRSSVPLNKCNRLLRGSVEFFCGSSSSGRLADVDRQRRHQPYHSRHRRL
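Detergent-free condition (0.00005% Triton X-100) in acetate buffer pH 5.5 with DTT. 1.5 nM enzyme and compound were pre-mixed 15 min, then 2 uM Z-FR-AMC substrate added; reaction progress from fluorescence change between first and third reads (60 s).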
Cruzain inh Det = blocks cruzain activity in presence of Triton detergent; P25779; purified cruzain, Z-FR-AMC fluorescence, 0.01% Triton; Potency, µM, without a hit: max response, negative = inhibition, most hits filed as inhibitors; 200,000 tested, 0.43% active; AID 1478;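 also: plate controls were neutral wells for no effect and buffer without enzyme for full effect; nearly all actives have a fitted effect of over 40% in size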
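Detergent-containing run (0.01% Triton X-100) in acetate buffer pH 5.5 with 5 mM DTT: enzyme at 1.5 nM final, 15 min compound preincubation at room temperature, then 2 uM Z-FR-AMC substrate. Activity taken as 60 s fluorescence increase at 360/450 nm.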
Active calls of the source: *; ? = inconclusive. Calls follow the shape of the dose curve; as a rule, active = well fitted curve in the direction sought with a large enough effect; inconclusive = small, poorly fitted or top-dose-only effect, or another doubt; inactive = no such curve, though single readings can be large; an effect the other way counts as inactive or inconclusive. Potency is read from the fitted curve at half-maximal effect.

SMILES	Cruzain noTriton	Cruzain inh Det
Cc1ccccc1-n1c(SCC(=O)N/N=C/C=C/c2ccccc2[N+](=O)[O-])nc2ccccc2c1=O	?	-1%
O=C(NCCc1ccccc1)c1cccs1	-1%	6%
CCc1cc2cc3c(cc2nc1SCC(=O)Nc1nnc(C)s1)OCCO3	?	3%
O=C(NCCOc1ccccc1)c1cc(C(=O)NCCOc2ccccc2)cc([N+](=O)[O-])c1	-2%	-5%
N#Cc1cccc(NC(=O)N2CC[C@@]3(CCCN(C(=O)c4csnn4)C3)C2)c1	2%	0%
CCOc1ccc(C(=O)c2c(N)c(-c3nc(-c4ccc(OCC)cc4)cs3)c3ccccn23)cc1	-19%	-2%
CCN(C(=O)CSc1nc2ccccc2nc1Cc1cccc(OC)c1)c1cccc(C)c1	-6%	3%
CCOc1ccccc1NC(=O)c1c(NC(=O)CNCc2ccco2)sc2c1CCC2	10µM*	-1%
COCCn1c(SCC(=O)c2ccc(OC)cc2)nc2cc(C(=O)NC3CCCC3)ccc2c1=O	-5%	1%
O=C(Nc1nc2ccc(Cl)cc2s1)c1ccc(S(=O)(=O)N2CCCC2)cc1	-3%	-3%
CCOc1ccc(C2Nc3cccc4cccc(c34)N2)cc1OC	-9%	-14%
Cc1cccc(C)c1Nc1sc(C(=O)c2ccccc2)c(N)c1S(=O)(=O)c1ccccc1	16µM*	-1%
CC(=O)c1cccc(NC(=O)c2sc(-n3nc(C)c(CCC(C)C)c3C)nc2C)c1	2%	-1%
CN(C)NC(=S)Nc1ccc(Cl)cc1	17%	6%
CCS(=O)(=O)c1nc(S(=O)(=O)c2ccc(C)cc2)c(NCCCOC)s1	-11%	-5%
COc1ccccc1NC(=O)c1ccccc1NC(=O)c1cc(Cl)ccc1NC(=O)c1ccco1	16µM*	-5%
C=CCN(CC=C)S(=O)(=O)c1ccc(NC(=S)NC(=O)/C=C/c2cccc3ccccc23)cc1	4µM*	3%
Cc1ccc2oc(-c3cc(NC(=O)c4oc5ccccc5c4C)ccc3Cl)nc2c1	3.2µM*	-1%
N[C@@]1(C(=O)O)CO[C@H]2[C@H](C(=O)O)[C@H]21	-3%	-2%
O=[N+]([O-])c1ccc(N2CCN(c3nc(-c4ccc(Cl)cc4)cs3)CC2)cc1	13µM*	-2%
Cc1ccccc1NC(=O)c1cccc2c(=O)c3c([nH]c12)CCCC3	3%	-4%
CCOc1ccc(NC(=S)/C(=C(\[O-])c2ccc(C)c([N+](=O)[O-])c2)[n+]2ccccc2)cc1	25µM*	-6%
Cc1nc2cc(C(=O)OCC(=O)Nc3cccc(Cl)c3)ccc2n1-c1ccccc1	25µM*	-7%
COc1ccc2nc(NC(=O)c3ccc(S(=O)(=O)N4CCC(C)CC4)cc3)sc2c1	-13%	2%
Cc1ccc(C2CC(c3cccs3)=NN2C(=O)c2ccc(Br)o2)cc1 (configuration not stated)	7.9µM*	-9%
SMILES	Cruzain noTriton	Cruzain inh Det
CN(C)S(=O)(=O)c1cccc(N=C2NN=C(c3ccccc3)CS2)c1	32µM*	-3%
Nc1ccc(-c2nc3ccccc3[nH]2)cc1	-30%	-3%
Cc1cc(S(=O)(=O)NCc2ccccc2)ccc1OCC(=O)Nc1cccc([N+](=O)[O-])c1	25µM*	-5%
COc1ccc(CNC(=O)CN(c2ccccc2OC)S(=O)(=O)c2ccc(C)cc2)cc1	11%	-1%
COc1ccc(C)cc1NC(=O)NCc1ccc2c(c1)CCN2C(=O)c1ccccc1	20µM*	-3%
CN(C)c1ccc(C(CNC(=O)c2ccc(C#N)cc2)c2c[nH]c3ccccc23)cc1 (configuration not stated)	?	-11%
CCOc1ccccc1Nc1sc(C(=O)c2ccccc2)c(N)c1S(=O)(=O)c1ccc(C)cc1	?	2%
Cc1ccc(O)c(C(=O)c2cnc3c(c2)CN(CCC(C)C)C(=O)N3)c1	10µM*	-2%
CCOc1ccc(C2CC(=O)Nc3c2c(=O)[nH]c2ncnn32)cc1 (configuration not stated)	9%	1%
CC(C)C(=O)NCCc1nc2ccccc2n1CCCOc1ccc(Cl)cc1	22%	-2%
O=C(N/N=C/c1cn(-c2ccccc2)nc1-c1cccs1)c1ccccc1F	32µM*	-7%
CCN(CC)C(=O)Cn1c(=O)n(-c2ccc(C)c(C)c2)c(=O)c2c3c(sc21)CCCCC3	1%	-2%
COc1ccc(S(=O)(=O)Nc2nc3ccccc3nc2Nc2ccc3c(c2)OCO3)cc1	?	-5%
Cc1cccc(-n2c(C)cc(/C=C3\C(=N)N4N=C(CC(C)C)SC4=NC3=O)c2C)c1	?	-3%
COc1cc(/C=N/NC(=O)c2cc(-c3cccn3C)n[nH]2)cc(OC)c1OC	6%	-2%
COc1ccccc1C(=O)NCc1ccc2c(c1)CCN2C(=O)c1ccncc1	-6%	1%
COCCn1c(=O)c(CCc2ccccc2)nc2cnc(Nc3cccc(OC)c3)nc21	1%	3%
COc1cccc(/C=C2/SC(=O)N(CC(=O)N3CCc4ccccc4C3)C2=O)c1OCC(=O)O	?	-1%
Cc1ccc(-c2nnc(Nc3ccccc3)c3ccccc23)cc1S(=O)(=O)NCc1nc2ccccc2[nH]1	?	-6%
OC[C@@H]1[C@@H](c2ccc(Cl)cc2)C(c2ccccc2)=NN1c1ccccc1	-18%	0%
O=C(O)Cc1sc(N/N=C\c2ccccc2)nc1-c1ccccc1	?	-9%
COc1ccc(S(=O)(=O)c2c(C(=O)c3ccc(C)c(C)c3)cnc3ccc(C)cc23)cc1	13µM*	-5%
COC(=O)c1ccccc1NC(=O)NCc1ccc2c(c1)OCO2	-9%	1%
CCOC(=O)c1c(NC(=O)CSc2nnc(-c3c[nH]c4ccccc34)n2CCOC)sc2c1CCCCC2	-9%	1%
COc1ccc(-n2c(=O)c3ccc(C(=O)NCc4ccc(C)cc4)cc3n(CC(=O)Nc3ccc(C)cc3)c2=O)cc1	-7%	0%
SMILES	Cruzain noTriton	Cruzain inh Det
Cc1cc(=O)n(C(C)C(=O)N2CCCc3ccccc32)c2c1c(C)nn2-c1ccccc1 (configuration not stated)	?	4%
O=C(c1cn(-c2ccccc2)nc1-c1ccccc1)n1nnc2ccccc21	?	-3%
CCC(=O)OCN1C(=O)C=CC1=O	-1%	1%
Cc1cc(C)c(NC(=O)C(C)OC(=O)c2cc(Br)c(Br)s2)c(C)c1 (configuration not stated)	25µM*	-1%
COc1ccccc1Nc1sc(C(=O)c2ccc(F)cc2)c(N)c1S(=O)(=O)c1ccc(C)cc1	7.9µM*	-2%
CCOc1ccc(C(=O)CSc2nnc(N)s2)cc1	25µM*	-6%
CCCCOc1cccc(NC(=O)c2cccc(C(=O)Nc3cccc(OCCCC)c3)c2)c1	-5%	0%
CCN(CC)S(=O)(=O)c1cccc(C(=O)Nc2sc3c(c2C#N)CCC(C)C3)c1 (configuration not stated)	-2%	-2%
Cc1cc(=O)[nH]c2nnc(SCc3cccc(F)c3)n12	-5%	-3%
Cc1ccc(C)c(N2CCN(CCCNC(=O)c3nnc(Cc4ccc(F)cc4Cl)o3)CC2)c1	-5%	-1%
CC1CCC(C(=O)NC(C(=O)OCC(=O)c2ccc(Br)cc2)C(C)C)CC1 (configuration not stated)	-23%	14µM*
